Records with an inconclusive call do not appear. Calls of active or inactive are those of the source. How the source made its calls: active means hit-call score of the fitted dose curve at least 0.9, where 1 is the maximum; inconclusive means response in the unintended direction; inactive means score below 0.9.
molecular target: Oxysterols receptor LXR-alpha (Homo sapiens) (UniProt Q13133); assay: ATG_LXRa_TRANS: Attagene TRANS-FACTORIAL HepG2 Assay for human Liver X Receptor alpha (LXRa) (AID 2282980); details: HepG2 Attagene TRANS reporter, LXRa transactivation
Sequence (Q13133 whole entry, looked up, the tested form may be a part): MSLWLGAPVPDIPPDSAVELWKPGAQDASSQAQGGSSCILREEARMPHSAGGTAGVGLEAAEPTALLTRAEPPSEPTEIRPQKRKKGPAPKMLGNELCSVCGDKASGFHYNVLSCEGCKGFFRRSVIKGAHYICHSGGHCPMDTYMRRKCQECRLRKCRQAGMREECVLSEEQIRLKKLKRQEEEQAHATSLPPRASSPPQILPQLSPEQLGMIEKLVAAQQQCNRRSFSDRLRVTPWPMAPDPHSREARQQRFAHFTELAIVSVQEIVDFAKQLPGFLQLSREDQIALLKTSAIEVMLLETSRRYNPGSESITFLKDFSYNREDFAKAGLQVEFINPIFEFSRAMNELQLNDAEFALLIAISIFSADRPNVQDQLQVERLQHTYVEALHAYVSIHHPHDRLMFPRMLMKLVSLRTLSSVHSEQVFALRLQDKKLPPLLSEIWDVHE
Procedure, shortened: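 Read-out: reporter transcript levels by RT-PCR plus capillary electrophoresis, fluorescence intensity. Transiently transfected HepG2, exogenous NR-GAL4 chimera, GAL4-UAS reporters; 24 h compound exposure. Activity = increase over DMSO negative control.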

Row | SMILES | outcome
1 | OCC1CO1 (configuration not stated) | inactive
2 | CNC(=O)Oc1ccc(N(C)C)c(C)c1 | inactive
3 | Nc1ccc(Cl)cc1 | inactive
4 | COC(N)=O | inactive

molecular target: Oxysterols receptor LXR-beta (Homo sapiens) (UniProt P55055); assay: ATG_LXRb_TRANS: Attagene TRANS-FACTORIAL HepG2 Assay for human Liver X Receptor beta (LXRb) (AID 2282981); details: HepG2 Attagene TRANS GAL4-LXRb reporter, mRNA
Sequence (P55055 whole entry, looked up, the tested form may be a part): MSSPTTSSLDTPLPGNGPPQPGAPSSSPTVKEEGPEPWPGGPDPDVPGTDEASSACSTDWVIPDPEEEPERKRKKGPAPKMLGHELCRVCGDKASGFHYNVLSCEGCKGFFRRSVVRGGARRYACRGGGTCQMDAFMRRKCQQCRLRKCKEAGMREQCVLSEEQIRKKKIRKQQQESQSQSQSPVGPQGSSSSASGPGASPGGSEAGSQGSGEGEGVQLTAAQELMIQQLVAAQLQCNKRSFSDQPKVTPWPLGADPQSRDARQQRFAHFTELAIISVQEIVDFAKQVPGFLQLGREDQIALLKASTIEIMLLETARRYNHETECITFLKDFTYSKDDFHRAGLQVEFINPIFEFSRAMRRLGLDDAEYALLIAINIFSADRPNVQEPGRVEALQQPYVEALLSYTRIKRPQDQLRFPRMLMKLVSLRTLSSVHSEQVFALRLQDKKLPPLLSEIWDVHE
Procedure, shortened: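 Gain-of-signal mRNA reporter endpoint, DMSO as negative control. Transiently transfected HepG2 cells carrying the NR-Gal4 chimera and GAL4-UAS reporter units were treated 24 h; transcripts quantified by RT-PCR and capillary electrophoresis fluorescence.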

Row | SMILES | outcome
5 | c1nc[nH]n1 | inactive
6 | Oc1ccc(I)cc1 | inactive
7 | CCOS(=O)(=O)OCC | inactive
8 | CC1=C(C(=O)Nc2ccccc2)S(=O)(=O)CCO1 | inactive

system: not listed separately; assay: ATG_M_06_TRANS: Attagene TRANS-FACTORIAL HepG2 Assay for M06 Transcription Factor (Internal Marker) (AID 2282983); details: HepG2 Attagene TRANS M06 internal marker reporter
Procedure, shortened: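 After a 24 h chemical treatment of transfected HepG2, RNA underwent DNase I treatment, reverse transcription and reporter-specific PCR; labelled, HpaI-digested products were sized by capillary electrophoresis. Signal increase relative to DMSO defined activity.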

Row | SMILES | outcome
9 | CCC1(c2ccccc2)C(=O)N=C(O)NC1=O (configuration not stated) | inactive
10 | COP(=O)(O)OC | inactive
11 | CO/N=C(/C(=O)OC)c1ccccc1COc1ccccc1C | inactive
12 | Cc1c([N+](=O)[O-])cc2c(c1[N+](=O)[O-])C(C)(C)CC2(C)C | inactive
13 | CCCCC(CC)COC(=O)c1c(Br)c(Br)c(Br)c(Br)c1C(=O)OCC(CC)CCCC (configuration not stated) | inactive
14 | CCOP(=S)(NC(C)C)Oc1ccccc1C(=O)OC(C)C (configuration not stated) | inactive
15 | O=[N+]([O-])c1cc(Cl)ccc1Cl | inactive
16 | CCOP(=O)(O)C(N)=O | inactive
17 | OCC1CO1 (configuration not stated) | inactive
18 | Cn1[nH]nnc1=S | inactive
19 | CC(C)(C)N(NC(=O)c1ccc(Cl)cc1)C(=O)c1ccccc1 | inactive
20 | c1nc[nH]n1 | inactive
21 | O=C(O)C1C(C(=O)O)C2(Cl)C(Cl)=C(Cl)C1(Cl)C2(Cl)Cl (configuration not stated) | inactive
22 | CC(O)C#N (configuration not stated) | inactive
23 | O=C(O)CF | inactive
24 | CCCCOCCOP(=O)(OCCOCCCC)OCCOCCCC | inactive

Row | SMILES | outcome
25 | C=C(C)C(=O)OCC1CO1 (configuration not stated) | inactive
26 | N#Cc1ccc(O)cc1 | inactive
27 | ClC(Cl)(Cl)c1ccccc1 | inactive
28 | Oc1ccc(I)cc1 | inactive
29 | CC(C)(C)c1ccc(O)cc1 | inactive
30 | O=C(O)C(Cl)Cl | inactive
31 | CC(C)CBr | inactive
32 | OCC(F)(F)OC(F)(F)C(F)(F)OC(F)(F)C(F)(F)OC(F)(F)CO | inactive
33 | Nc1ccc(Cl)cc1 | inactive
34 | COC(N)=O | inactive
35 | Nc1ccc2ccccc2c1 | inactive
36 | CCOS(=O)(=O)OCC | inactive
37 | Cc1cccc(N)c1 | inactive
38 | ClC1=C(Cl)C2(Cl)C3C(Cl)C(Cl)CC3C1(Cl)C2(Cl)Cl (configuration not stated) | inactive
39 | CC1=C(C(=O)Nc2ccccc2)S(=O)(=O)CCO1 | inactive

system: not listed separately; assay: ATG_M_32_TRANS: Attagene TRANS-FACTORIAL HepG2 Assay for M32 Transcription Factor (Internal Marker) (AID 2282984); details: HepG2 Attagene TRANS M32 internal marker reporter;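 further: transcript level of a background control reporter unit measured by RT-PCR and capillary electrophoresis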
Procedure, shortened: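 Capillary electrophoresis of 6-FAM-labelled reporter fragments gives the signal; data fitted for gain over DMSO negative control. Source: HepG2 cells bearing transient multiple reporter transcription units, 24 h exposure.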

Row | SMILES | outcome
40 | CO/N=C(/C(=O)OC)c1ccccc1COc1ccccc1C | inactive
41 | CC(C)(C)c1ccccc1OP(=O)(Oc1ccccc1)Oc1ccccc1 | inactive
42 | O=[N+]([O-])c1cc(Cl)ccc1Cl | inactive
43 | CCOP(=O)(O)C(N)=O | inactive
44 | OCC1CO1 (configuration not stated) | inactive
45 | Cn1[nH]nnc1=S | inactive
46 | c1nc[nH]n1 | inactive
47 | O=C(O)C1C(C(=O)O)C2(Cl)C(Cl)=C(Cl)C1(Cl)C2(Cl)Cl (configuration not stated) | inactive
48 | O=C(O)CF | inactive
49 | CCCCOCCOP(=O)(OCCOCCCC)OCCOCCCC | inactive
50 | C=C(C)C(=O)OCC1CO1 (configuration not stated) | inactive
51 | N#Cc1ccc(O)cc1 | inactive
52 | Oc1ccc(I)cc1 | inactive
53 | CCOP(=S)(OCC)SCSc1ccc(Cl)cc1 | inactive
54 | CNC(=O)Oc1ccc(N(C)C)c(C)c1 | inactive
55 | CC(C)(C)c1ccc(O)cc1 | inactive
56 | c1ccc(OP(Oc2ccccc2)Oc2ccccc2)cc1 | inactive
57 | CC(C)CBr | inactive
58 | Nc1ccc(Cl)cc1 | inactive
59 | Nc1ccc2ccccc2c1 | inactive
60 | Nc1ccc([N+](=O)[O-])cc1Cl | inactive
61 | CCOS(=O)(=O)OCC | inactive
62 | Cc1cccc(N)c1 | inactive
63 | ClC1=C(Cl)C2(Cl)C3C(Cl)C(Cl)CC3C1(Cl)C2(Cl)Cl (configuration not stated) | inactive

molecular target: Nuclear receptor subfamily 4 group A member 2 (Homo sapiens) (UniProt P43354); assay: ATG_NURR1_TRANS: Attagene TRANS-FACTORIAL HepG2 Assay for human Nuclear Receptor Related Protein 1 (NURR1) (AID 2282985); details: HepG2 Attagene TRANS reporter, mRNA readout
Sequence (P43354 whole entry, looked up): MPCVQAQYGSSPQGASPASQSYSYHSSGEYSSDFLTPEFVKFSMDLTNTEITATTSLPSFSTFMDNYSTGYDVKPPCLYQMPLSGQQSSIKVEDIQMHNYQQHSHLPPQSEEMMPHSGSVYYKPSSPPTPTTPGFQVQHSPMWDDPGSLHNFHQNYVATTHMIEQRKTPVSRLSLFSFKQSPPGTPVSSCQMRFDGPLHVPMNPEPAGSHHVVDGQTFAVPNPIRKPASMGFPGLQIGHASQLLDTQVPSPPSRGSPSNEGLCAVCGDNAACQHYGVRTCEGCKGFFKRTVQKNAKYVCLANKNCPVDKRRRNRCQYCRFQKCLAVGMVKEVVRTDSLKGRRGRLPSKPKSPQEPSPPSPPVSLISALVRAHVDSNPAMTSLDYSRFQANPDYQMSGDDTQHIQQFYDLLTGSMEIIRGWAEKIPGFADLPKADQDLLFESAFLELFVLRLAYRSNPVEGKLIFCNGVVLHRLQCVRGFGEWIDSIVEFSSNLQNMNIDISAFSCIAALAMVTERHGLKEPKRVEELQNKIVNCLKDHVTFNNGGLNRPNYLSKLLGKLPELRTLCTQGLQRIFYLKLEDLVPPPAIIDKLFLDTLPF
Procedure, shortened: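 HepG2 / transient MRTU transfection / 24 h compound exposure / RT-PCR + CE fluorescence of reporter mRNA / gain-of-signal vs DMSO.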

Row | SMILES | outcome | AC50
64 | COP(=O)(O)OC | inactive | –
65 | N#Cc1c(-c2ccc(Cl)cc2)[nH]c(C(F)(F)F)c1Br | inactive | –
66 | Cc1c([N+](=O)[O-])cc2c(c1[N+](=O)[O-])C(C)(C)CC2(C)C | – | 14.6 µM (active)
67 | CC(C)(C)c1ccccc1OP(=O)(Oc1ccccc1)Oc1ccccc1 | – | 57.4 µM (active)
68 | CCOP(=S)(NC(C)C)Oc1ccccc1C(=O)OC(C)C (configuration not stated) | – | 57.4 µM (active)
69 | Cn1[nH]nnc1=S | inactive | –
70 | CC(C)(C)N(NC(=O)c1ccc(Cl)cc1)C(=O)c1ccccc1 | inactive | –
71 | c1nc[nH]n1 | inactive | –
72 | O=C(O)CF | inactive | –
73 | CCCCOCCOP(=O)(OCCOCCCC)OCCOCCCC | inactive | –
74 | C=C(C)C(=O)OCC1CO1 (configuration not stated) | inactive | –
75 | CCCCOCC1CO1 (configuration not stated) | inactive | –
76 | N#Cc1ccc(O)cc1 | inactive | –
77 | ClC(Cl)(Cl)c1ccccc1 | inactive | –
78 | Oc1ccc(I)cc1 | inactive | –
79 | CCOP(=S)(OCC)SCSc1ccc(Cl)cc1 | inactive | –
80 | OCC(F)(F)OC(F)(F)C(F)(F)OC(F)(F)C(F)(F)OC(F)(F)CO | inactive | –
81 | Nc1ccc(Cl)cc1 | inactive | –
82 | CC1=C(C(=O)Nc2ccccc2)S(=O)(=O)CCO1 | inactive | –

Source: PubChem BioAssay (EPA / NIEHS)
